Most compounds without a hit are left out; they make up all but 1.3% or so of the library.
PREPL inh – PREPL enzyme inhibitors, primary screen, biochemical, fluorescence polarization; recombinant PREPL, fluorescence polarization activity-based probe; Prolyl endopeptidase-like (Homo sapiens), Q4J6C6; 320,000 compounds, 0.68% hits; inhibition, % at 5.96 µM; AID 2751, 2010
LYPLA2 counter – LYPLA2 inhibitors, primary screen, counter-screen for PME1 inhibitor project, biochemical, fluorescence polarization, FP-Rh probe ABPP | recombinant LYPLA2 | 320,000 compounds, 0.38% hits | inhibition, % at 5.9 µM;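 active means inhibition above the screen-wide mean plus 3 SD, limit set per campaign, cut at about 26% in these data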
Target sequence (O95372 whole entry, looked up): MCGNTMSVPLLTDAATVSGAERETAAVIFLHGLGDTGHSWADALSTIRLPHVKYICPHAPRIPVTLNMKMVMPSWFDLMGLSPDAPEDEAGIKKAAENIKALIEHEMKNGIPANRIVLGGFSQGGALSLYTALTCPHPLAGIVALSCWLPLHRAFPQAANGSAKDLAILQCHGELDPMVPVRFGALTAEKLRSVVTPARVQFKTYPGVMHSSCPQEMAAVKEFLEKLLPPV
ZTA DNA inh – counter-screen for EBNA-1 inhibitors: inhibitors of Epstein-Barr virus ZTA; P03206; ZTA-DNA binding, fluorescence polarization; inhibition, % at 11 µM; 320,000 compounds, 0.15% hits; AID 2234; in the data active means inhibition above about 33%
Target sequence (P03206 whole entry, looked up): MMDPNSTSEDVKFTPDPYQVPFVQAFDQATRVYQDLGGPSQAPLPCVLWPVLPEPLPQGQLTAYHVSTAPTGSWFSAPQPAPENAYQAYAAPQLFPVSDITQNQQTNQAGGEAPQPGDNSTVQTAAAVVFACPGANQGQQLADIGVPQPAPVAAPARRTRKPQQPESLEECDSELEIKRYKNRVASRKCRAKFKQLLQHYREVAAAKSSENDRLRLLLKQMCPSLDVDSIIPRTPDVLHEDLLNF
LYPLA1 counter – LYPLA1 inhibitors, primary screen, counter-screen for PME1 inhibitor project, biochemical, fluorescence polarization, FP-Rh probe ABPP; recombinant LYPLA1; inhibition, % at 5.9 µM; 320,000 compounds, 0.16% hits; AID 2174, 2009;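 active means inhibition above the mean of all tested compounds plus 3 SD, set per campaign, cut at about 14% in these data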;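 further: inhibitors block serine hydrolase probe labeling of LYPLA1 so polarization falls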
Target sequence (O75608 whole entry, looked up): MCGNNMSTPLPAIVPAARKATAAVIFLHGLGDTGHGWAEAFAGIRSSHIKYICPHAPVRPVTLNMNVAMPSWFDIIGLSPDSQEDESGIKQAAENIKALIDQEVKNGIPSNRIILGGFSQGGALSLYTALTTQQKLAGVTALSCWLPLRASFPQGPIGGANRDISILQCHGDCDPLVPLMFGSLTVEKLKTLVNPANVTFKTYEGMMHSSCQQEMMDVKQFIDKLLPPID
EBNA-1 inh – EBNA-1 DNA-binding inhibitors, primary screen, biochemical, fluorescence polarization | inhibition, % at 14.8 µM | 300,000 compounds, 0.34% hits | AID 1950, 2009; in the data active means inhibition above about 28%
PREPL inh cf – human PREPL enzyme inhibitors, confirmation, biochemical, fluorescence polarization; 2,000 compounds, 67% hits; shares compounds with PREPL inh; recombinant PREPL, fluorescence polarization activity probe; AID 2803, 2010; inhibition, % at 5.96 µM
Each line names hits and unclear results; the compound was inactive in the other large screens (follow-up assays come after a bar, where shown). Unless noted, no stated cut-off is given here; in the data, active means inhibition above about 43%; inactive means the rest.

Oc1cccc(Nc2nc(O)c(/C=C3\C=Nc4ccccc43)s2)c1	PREPL inh 53 | PREPL inh cf 52
CC(=O)N1CCN(c2ccc(NCc3ccc(F)cc3)cc2)CC1	PREPL inh 67 | PREPL inh cf inactive
O=C(c1ccc(Cn2c(=O)[nH]c3ccsc3c2=O)cc1)N1CCN(c2ccccc2)CC1	none
CN(C(=O)c1ccc(NC(=O)Cc2cccc(NC(=O)C3CCN(C(=O)C4CCCCC4)CC3)c2)cc1)C1CCCC1	none (no result: EBNA-1 inh)
COCC(C)NC(=O)CSc1nc2cc(S(=O)(=O)N3CCCCC3)ccc2o1 (stereo not drawn)	none (no result: EBNA-1 inh)
CC(=O)Nc1ccc(S(=O)(=O)NC2=C(N3CCN(c4ccc(F)cc4)CC3)C(=O)c3ccccc3C2=O)cc1	PREPL inh 58.6 | PREPL inh cf 73.5
Cc1ccc(C(=O)Nc2ccc(Br)cc2)cc1S(=O)(=O)Nc1ccccn1	PREPL inh 43 | PREPL inh cf inactive
COc1cc(NC(=O)c2ccc(COc3ccccc3Br)o2)cc(OC)c1OC	PREPL inh 44 | PREPL inh cf inactive
C[N+](C)(C)c1ccc(/C=N/Nc2nc(Cl)c(C#N)c(Cl)c2Cl)cc1	PREPL inh 56 | PREPL inh cf inactive
C[C@H]1CN([C@@H](C)CO)C(=O)c2cc(NC(=O)Nc3cccc4ccccc34)ccc2O[C@@H]1CN(C)Cc1ccc(-c2ccccc2)cc1	PREPL inh 48 (no result: LYPLA2 counter, ZTA DNA inh, LYPLA1 counter, EBNA-1 inh) | PREPL inh cf 45
O=C(C1=C[C@@H](c2ccc(C(F)(F)F)cc2)C[C@@H](OCCCCO)O1)N1CCN(Cc2ccc3c(c2)OCO3)CC1	PREPL inh 70.2 | PREPL inh cf 60.4
COc1ccc(NS(=O)(=O)c2ccc(N/N=C(\C)c3ccncc3)c([N+](=O)[O-])c2)cc1	PREPL inh 58 | PREPL inh cf 49
N#Cc1cc([N+](=O)[O-])ccc1N1CCN(c2ccccc2O)CC1	PREPL inh 53 | PREPL inh cf 48
Cc1cc(NC(=O)CN2CCN(C/C=C/c3ccccc3)CC2)c([N+](=O)[O-])cc1C	none
CC(=O)c1ccc(NC(=O)CCCN2C(=O)C(c3ccccc3)Oc3cccnc32)cc1 (stereo not drawn)	none
COc1ccc(N2CCN(c3ncnc4c3[nH]c3ccccc34)CC2)cc1	PREPL inh 52 | PREPL inh cf 46
C=CCOc1ccc(C=NNc2ccc(S(=O)(=O)Nc3ccccc3C(=O)O)cc2[N+](=O)[O-])cc1OC	PREPL inh 62 (no result: LYPLA2 counter, ZTA DNA inh, LYPLA1 counter, EBNA-1 inh) | PREPL inh cf inactive
O=C(C1=C[C@@H](c2ccc(Br)cc2)C[C@@H](OCc2ccc(CO)cc2)O1)N1CCN(Cc2ccc3c(c2)OCO3)CC1	PREPL inh 45.0 | PREPL inh cf 58.6
COc1cccc(-c2csc(N3CCN(C(=O)Nc4ccc(F)cc4)CC3)n2)c1	none
O=C1NC(Cc2c[nH]c3ccccc23)C(=O)N1Cc1ccc(CN2C(=O)NC(Cc3c[nH]c4ccccc34)C2=O)cc1 (stereo not drawn)	PREPL inh 76 | PREPL inh cf 57
c1ccc(Nc2nc(NCC3CCCO3)c3ccccc3n2)cc1 (stereo not drawn)	none
Clc1ccc2nc(-c3ccccn3)c(Nc3ccc4c(c3)OCO4)n2c1	PREPL inh 67.0 | PREPL inh cf 54.2
CCOn1c(=O)c(-c2ccccc2)[n+]([O-])c2ccccc21	none
CCC(=O)c1ccc2c(c1)N(CCCN(C)C)c1ccccc1S2	PREPL inh 63.8 | PREPL inh cf 55.2
COc1ccc(NC(=O)CCNS(=O)(=O)c2cccc3nonc23)c(OC)c1	none
C[C@H](CO)N1C[C@H](C)[C@H](CN(C)Cc2ccccc2)Oc2c(NC(=O)Nc3ccc(F)cc3)cccc2C1=O	PREPL inh 53 (no result: LYPLA2 counter, ZTA DNA inh, LYPLA1 counter, EBNA-1 inh) | PREPL inh cf 55
CN(CC(=O)N1CCN(Cc2ccccc2)CC1)C(=O)Cc1ccc(Cl)c(Cl)c1	PREPL inh 46 (no result: LYPLA2 counter, ZTA DNA inh, LYPLA1 counter, EBNA-1 inh) | PREPL inh cf inactive
O=C(CCC(=O)N1CCOCC1)NCCc1ccccc1	none (no result: EBNA-1 inh)
COC(=O)C1=C(NC(=O)COc2ccc3ccccc3c2)CCS1	PREPL inh 58.0 | PREPL inh cf inactive
CCCCC(CC)C(=O)Nc1cc(C(=O)NCCC)ccc1N1CCC2(CC1)CC(c1ccccc1)=NO2 (stereo not drawn)	PREPL inh 50 | PREPL inh cf 55
COc1ccc(Cl)c(N2CCN(CCCNC(=O)Nc3ccc(C)cc3)CC2)c1	PREPL inh 47 | PREPL inh cf inactive
COC(=O)CCC(=O)OC1(C)C(=O)C2=CN(CCN3CCOCC3)C(c3ccc(OC)cc3)=CC2=C(Br)C1=O (stereo not drawn)	none
N#C/C(=C(/O)CSc1nnc(Cc2cccs2)n1C1CCCCC1)c1nc2ccccc2[nH]1	PREPL inh 43 | PREPL inh cf inactive
Cc1ccccc1Cn1c(=O)n(-c2ccccc2)c(=O)c2ccc(C(=O)NCc3ccco3)cc21	none
COCCCn1c(SCCc2ccccc2)nc2cc(OC)c(OC)cc2c1=N	PREPL inh 46.3 | PREPL inh cf inactive
Cc1c(CCOC(=O)C23CC4CC(CC(C)(C4)C2)C3)sc[n+]1CC(=O)c1ccccc1	PREPL inh 48.4 | PREPL inh cf 44.2
Cc1ccccc1NC(=O)c1ccc(C)c(S(=O)(=O)Nc2ccccn2)c1	none
CCOc1ccc(C=NNc2ccc(S(=O)(=O)Nc3ccccc3C(=O)O)cc2[N+](=O)[O-])cc1	PREPL inh 65 (no result: LYPLA2 counter, ZTA DNA inh, LYPLA1 counter, EBNA-1 inh) | PREPL inh cf 69
CC(C)CN1C(=O)c2ccc(NC(=O)c3cccs3)cc2C1=O	none
CC1=Nc2ccccc2/C1=C\c1sc(Nc2ccc(C)cc2)nc1O	PREPL inh 52 | PREPL inh cf 46
O=C(NC(=O)c1csnn1)Nc1ccccc1Cl	none
CCOC(=O)C1CCCN(c2c(NCCc3ccc(Cl)cc3)c(=O)c2=O)C1 (stereo not drawn)	none
COc1cc(C(=O)N/C(=C\c2cn(C)c3ccccc23)C(=O)NCCCn2ccnc2)cc(OC)c1OC	none
Cc1ccc(NC(=O)CNC(=O)c2ccc(C)o2)cc1	none
COc1ccc(/C=C/c2cc[n+](C(=O)Cc3ccccc3)cc2)cc1	PREPL inh 45.1 | PREPL inh cf inactive

Source: PubChem (The Scripps Research Institute Molecular Screening Center)
